Experimental data taken from ChEMBL document CHEMBL1961873, “Compounds: GSK PKIS; Assays: Nanosyn kinase panel” (2012).

Assays:
[1] = target: Ribosomal protein S6 kinase alpha-6 (Homo sapiens) (UniProt Q9UK32); details: at 1 µM;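 note: each value is a mean inhibition of RSK4 from a GSK PKIS panel screen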
[2] = target: T1, Serine/threonine-protein kinase Sgk1 (Homo sapiens) (UniProt O00141); details: at 0.1 µM
T1 sequence (whole entry): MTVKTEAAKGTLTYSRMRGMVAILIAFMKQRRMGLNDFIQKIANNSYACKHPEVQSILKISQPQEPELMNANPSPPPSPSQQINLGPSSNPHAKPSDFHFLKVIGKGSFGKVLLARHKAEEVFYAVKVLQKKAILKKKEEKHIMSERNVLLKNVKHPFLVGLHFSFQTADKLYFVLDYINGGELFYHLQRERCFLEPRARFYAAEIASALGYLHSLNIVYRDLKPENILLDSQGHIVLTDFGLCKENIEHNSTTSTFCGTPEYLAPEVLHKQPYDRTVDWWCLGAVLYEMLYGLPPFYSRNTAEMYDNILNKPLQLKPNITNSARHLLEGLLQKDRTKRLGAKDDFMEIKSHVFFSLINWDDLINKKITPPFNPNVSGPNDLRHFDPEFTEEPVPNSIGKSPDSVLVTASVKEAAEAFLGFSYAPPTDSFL

[3] = target: T1, Serine/threonine-protein kinase Sgk1 (Homo sapiens); details: at 1 µM
[4] = target: T2, Serine/threonine-protein kinase Sgk2 (Homo sapiens) (UniProt Q9HBY8); details: at 0.1 µM
T2 sequence (whole entry): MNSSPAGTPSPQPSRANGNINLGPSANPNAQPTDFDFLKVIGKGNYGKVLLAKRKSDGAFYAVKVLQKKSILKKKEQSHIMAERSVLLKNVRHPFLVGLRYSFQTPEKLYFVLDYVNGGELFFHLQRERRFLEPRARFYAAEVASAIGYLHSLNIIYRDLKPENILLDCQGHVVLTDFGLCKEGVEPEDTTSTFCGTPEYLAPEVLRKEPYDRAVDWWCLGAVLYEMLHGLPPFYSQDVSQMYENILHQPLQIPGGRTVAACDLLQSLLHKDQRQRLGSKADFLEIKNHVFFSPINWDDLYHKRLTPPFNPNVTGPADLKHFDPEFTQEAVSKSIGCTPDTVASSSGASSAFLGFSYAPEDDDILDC

[5] = target: T2, Serine/threonine-protein kinase Sgk2 (Homo sapiens); details: at 1 µM
[6] = target: T3, Serine/threonine-protein kinase Sgk3 (Homo sapiens) (UniProt Q96BR1); details: at 0.1 µM
T3 sequence (whole entry): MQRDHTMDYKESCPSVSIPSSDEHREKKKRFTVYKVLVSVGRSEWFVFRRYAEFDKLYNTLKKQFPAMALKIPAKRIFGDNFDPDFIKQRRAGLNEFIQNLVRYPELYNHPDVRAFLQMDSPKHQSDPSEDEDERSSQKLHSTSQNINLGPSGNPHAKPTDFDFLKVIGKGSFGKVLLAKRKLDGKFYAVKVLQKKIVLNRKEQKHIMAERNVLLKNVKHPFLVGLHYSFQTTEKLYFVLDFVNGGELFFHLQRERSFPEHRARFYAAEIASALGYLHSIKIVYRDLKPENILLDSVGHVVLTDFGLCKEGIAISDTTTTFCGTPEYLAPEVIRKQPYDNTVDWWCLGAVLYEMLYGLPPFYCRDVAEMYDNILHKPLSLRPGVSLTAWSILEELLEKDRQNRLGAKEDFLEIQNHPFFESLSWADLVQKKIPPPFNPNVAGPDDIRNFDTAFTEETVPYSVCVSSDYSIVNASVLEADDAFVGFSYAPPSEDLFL

[7] = target: T3, Serine/threonine-protein kinase Sgk3 (Homo sapiens); details: at 1 µM
[8] = target: 5'-AMP-activated protein kinase catalytic subunit alpha-1 (Homo sapiens) (UniProt Q13131); details: at 0.1 µM
[9] = target: 5'-AMP-activated protein kinase catalytic subunit alpha-1 (Homo sapiens) (UniProt Q13131); details: at 1 µM
[10] = target: 5'-AMP-activated protein kinase catalytic subunit alpha-2 (Homo sapiens) (UniProt P54646); details: at 0.1 µM
[11] = target: 5'-AMP-activated protein kinase catalytic subunit alpha-2 (Homo sapiens) (UniProt P54646); details: at 1 µM
[12] = target: T4, NUAK family SNF1-like kinase 1 (Homo sapiens) (UniProt O60285); details: at 0.1 µM
T4 sequence (whole entry): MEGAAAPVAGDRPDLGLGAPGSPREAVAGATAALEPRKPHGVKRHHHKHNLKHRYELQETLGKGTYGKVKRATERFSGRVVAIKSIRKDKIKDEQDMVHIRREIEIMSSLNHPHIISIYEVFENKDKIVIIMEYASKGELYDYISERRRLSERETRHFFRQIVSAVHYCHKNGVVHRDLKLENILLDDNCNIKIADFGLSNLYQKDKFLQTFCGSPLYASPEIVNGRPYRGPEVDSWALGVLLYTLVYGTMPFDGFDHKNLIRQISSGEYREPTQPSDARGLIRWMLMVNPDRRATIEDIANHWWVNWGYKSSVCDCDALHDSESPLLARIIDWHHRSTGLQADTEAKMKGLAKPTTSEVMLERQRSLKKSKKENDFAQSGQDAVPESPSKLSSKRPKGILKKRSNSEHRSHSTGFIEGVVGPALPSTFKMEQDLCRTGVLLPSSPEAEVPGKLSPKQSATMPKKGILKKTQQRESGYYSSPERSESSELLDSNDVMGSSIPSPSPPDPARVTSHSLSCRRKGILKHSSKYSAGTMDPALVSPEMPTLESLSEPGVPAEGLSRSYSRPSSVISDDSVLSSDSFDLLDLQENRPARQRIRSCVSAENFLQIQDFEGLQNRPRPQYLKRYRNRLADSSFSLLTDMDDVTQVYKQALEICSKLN

[13] = target: T4, NUAK family SNF1-like kinase 1 (Homo sapiens); details: at 1 µM
[14] = target: T5, Serine/threonine-protein kinase BRSK1 (Homo sapiens) (UniProt Q8TDC3); details: at 0.1 µM
T5 sequence (whole entry): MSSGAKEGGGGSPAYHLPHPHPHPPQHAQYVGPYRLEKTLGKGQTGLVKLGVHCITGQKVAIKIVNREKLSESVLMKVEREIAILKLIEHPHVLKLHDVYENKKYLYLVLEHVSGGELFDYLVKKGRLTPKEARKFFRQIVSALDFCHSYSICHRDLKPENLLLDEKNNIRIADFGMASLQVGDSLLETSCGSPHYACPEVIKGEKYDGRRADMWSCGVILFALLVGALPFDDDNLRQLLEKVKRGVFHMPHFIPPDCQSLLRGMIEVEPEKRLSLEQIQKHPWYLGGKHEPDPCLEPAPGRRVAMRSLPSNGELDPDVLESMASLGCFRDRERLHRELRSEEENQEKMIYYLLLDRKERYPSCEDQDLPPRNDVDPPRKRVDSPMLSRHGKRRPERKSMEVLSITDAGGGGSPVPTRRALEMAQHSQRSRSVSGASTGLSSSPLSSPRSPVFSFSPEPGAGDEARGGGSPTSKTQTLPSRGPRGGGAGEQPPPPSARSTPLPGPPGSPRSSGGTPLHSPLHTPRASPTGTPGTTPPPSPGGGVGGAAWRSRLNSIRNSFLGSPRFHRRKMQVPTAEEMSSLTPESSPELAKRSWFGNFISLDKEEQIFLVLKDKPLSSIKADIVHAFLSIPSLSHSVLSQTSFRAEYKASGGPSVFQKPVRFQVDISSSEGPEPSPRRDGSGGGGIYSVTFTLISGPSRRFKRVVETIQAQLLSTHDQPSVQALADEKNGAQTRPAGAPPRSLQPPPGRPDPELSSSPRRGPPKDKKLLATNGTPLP

[15] = target: T5, Serine/threonine-protein kinase BRSK1 (Homo sapiens); details: at 1 µM
[16] = target: T6, Serine/threonine-protein kinase BRSK2 (Homo sapiens) (UniProt Q8IWQ3); details: at 0.1 µM
T6 sequence (whole entry): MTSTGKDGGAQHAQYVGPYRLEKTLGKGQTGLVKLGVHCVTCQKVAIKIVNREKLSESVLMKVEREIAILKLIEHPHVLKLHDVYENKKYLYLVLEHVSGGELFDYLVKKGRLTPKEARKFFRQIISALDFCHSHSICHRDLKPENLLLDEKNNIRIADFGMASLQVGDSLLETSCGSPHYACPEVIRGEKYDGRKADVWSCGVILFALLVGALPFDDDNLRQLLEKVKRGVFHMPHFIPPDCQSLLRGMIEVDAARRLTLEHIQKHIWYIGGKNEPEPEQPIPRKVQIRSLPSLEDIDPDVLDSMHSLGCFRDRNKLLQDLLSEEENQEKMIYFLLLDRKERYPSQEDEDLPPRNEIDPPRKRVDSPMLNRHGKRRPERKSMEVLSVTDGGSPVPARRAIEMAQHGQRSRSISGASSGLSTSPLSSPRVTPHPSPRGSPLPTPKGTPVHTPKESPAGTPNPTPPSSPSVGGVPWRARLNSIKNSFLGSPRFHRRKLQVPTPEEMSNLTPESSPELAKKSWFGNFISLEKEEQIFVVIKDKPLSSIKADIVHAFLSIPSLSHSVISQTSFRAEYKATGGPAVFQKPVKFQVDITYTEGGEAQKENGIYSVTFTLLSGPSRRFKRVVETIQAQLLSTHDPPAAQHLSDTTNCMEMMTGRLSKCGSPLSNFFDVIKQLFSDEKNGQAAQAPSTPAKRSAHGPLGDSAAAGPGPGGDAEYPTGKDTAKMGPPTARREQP

[17] = target: T6, Serine/threonine-protein kinase BRSK2 (Homo sapiens); details: at 1 µM
[18] = target: Calcium/calmodulin-dependent protein kinase type 1D (Homo sapiens) (UniProt Q8IU85); details: at 0.1 µM
[19] = target: Calcium/calmodulin-dependent protein kinase type 1D (Homo sapiens) (UniProt Q8IU85); details: at 1 µM
[20] = target: Calcium/calmodulin-dependent protein kinase type II subunit alpha (Homo sapiens) (UniProt Q9UQM7); details: at 0.1 µM;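 note: reported values are averages (mean inhibition of CAMK2A)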
Chain of Calcium/calmodulin-dependent protein kinase type II subunit alpha (Homo sapiens) (Q9UQM7 whole entry): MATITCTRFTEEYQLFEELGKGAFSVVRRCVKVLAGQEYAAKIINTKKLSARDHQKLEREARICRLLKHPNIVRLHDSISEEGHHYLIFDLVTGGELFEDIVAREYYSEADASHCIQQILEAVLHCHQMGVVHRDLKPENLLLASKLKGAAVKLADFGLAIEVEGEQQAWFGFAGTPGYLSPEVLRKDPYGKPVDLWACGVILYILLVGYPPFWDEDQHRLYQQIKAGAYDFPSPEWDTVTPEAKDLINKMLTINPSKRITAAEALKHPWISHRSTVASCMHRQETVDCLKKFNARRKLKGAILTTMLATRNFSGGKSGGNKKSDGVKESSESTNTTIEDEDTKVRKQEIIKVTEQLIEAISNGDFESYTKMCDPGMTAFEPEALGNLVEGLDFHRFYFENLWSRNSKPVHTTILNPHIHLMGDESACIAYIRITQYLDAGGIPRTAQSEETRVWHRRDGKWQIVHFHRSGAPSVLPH

Chain of 5'-AMP-activated protein kinase catalytic subunit alpha-1 (Homo sapiens) (Q13131 whole entry, looked up): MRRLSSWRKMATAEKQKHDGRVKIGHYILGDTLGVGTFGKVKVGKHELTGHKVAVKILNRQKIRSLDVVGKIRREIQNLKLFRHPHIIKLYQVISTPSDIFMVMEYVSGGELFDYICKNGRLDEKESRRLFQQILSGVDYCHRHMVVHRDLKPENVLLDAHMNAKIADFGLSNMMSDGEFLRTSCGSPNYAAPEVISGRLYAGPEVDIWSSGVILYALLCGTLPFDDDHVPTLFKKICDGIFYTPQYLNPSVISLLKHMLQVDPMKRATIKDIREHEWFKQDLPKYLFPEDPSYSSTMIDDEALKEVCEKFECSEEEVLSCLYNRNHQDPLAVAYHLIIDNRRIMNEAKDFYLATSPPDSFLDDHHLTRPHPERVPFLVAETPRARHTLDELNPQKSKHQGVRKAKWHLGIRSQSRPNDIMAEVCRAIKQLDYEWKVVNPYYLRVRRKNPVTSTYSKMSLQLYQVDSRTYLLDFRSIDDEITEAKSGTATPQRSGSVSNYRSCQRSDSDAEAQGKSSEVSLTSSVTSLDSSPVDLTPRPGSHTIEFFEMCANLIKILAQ
Chain of Calcium/calmodulin-dependent protein kinase type 1D (Homo sapiens) (Q8IU85 whole entry, looked up): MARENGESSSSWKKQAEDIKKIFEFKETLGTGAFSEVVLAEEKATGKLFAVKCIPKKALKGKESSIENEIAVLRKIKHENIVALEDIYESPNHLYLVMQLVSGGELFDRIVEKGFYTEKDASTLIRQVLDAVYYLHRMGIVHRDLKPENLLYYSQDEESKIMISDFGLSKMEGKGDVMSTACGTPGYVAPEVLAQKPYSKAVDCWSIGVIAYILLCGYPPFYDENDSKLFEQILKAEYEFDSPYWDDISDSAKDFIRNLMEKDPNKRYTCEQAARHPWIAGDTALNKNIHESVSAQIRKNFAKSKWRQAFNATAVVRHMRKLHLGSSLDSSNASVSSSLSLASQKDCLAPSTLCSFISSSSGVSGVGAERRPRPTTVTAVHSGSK
Chain of Ribosomal protein S6 kinase alpha-6 (Homo sapiens) (Q9UK32 whole entry): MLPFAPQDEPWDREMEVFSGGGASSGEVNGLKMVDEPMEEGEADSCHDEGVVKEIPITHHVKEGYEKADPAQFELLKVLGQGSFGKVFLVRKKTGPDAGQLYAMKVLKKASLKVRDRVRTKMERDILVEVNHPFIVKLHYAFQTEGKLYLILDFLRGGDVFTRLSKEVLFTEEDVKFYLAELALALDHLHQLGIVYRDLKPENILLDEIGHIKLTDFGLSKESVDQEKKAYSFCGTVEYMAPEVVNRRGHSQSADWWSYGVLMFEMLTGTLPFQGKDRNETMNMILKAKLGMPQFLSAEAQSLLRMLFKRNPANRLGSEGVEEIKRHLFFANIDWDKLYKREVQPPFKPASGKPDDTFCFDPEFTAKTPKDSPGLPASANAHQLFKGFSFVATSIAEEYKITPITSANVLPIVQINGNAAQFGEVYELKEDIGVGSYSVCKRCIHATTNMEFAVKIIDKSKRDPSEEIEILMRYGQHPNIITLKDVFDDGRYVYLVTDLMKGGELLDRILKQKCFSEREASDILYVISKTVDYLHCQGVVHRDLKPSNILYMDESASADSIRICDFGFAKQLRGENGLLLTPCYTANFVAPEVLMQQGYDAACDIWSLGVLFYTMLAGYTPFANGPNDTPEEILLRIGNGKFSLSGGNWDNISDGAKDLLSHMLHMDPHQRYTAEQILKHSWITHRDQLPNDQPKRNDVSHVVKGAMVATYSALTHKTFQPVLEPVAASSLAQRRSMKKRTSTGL
Chain of 5'-AMP-activated protein kinase catalytic subunit alpha-2 (Homo sapiens) (P54646 whole entry, looked up): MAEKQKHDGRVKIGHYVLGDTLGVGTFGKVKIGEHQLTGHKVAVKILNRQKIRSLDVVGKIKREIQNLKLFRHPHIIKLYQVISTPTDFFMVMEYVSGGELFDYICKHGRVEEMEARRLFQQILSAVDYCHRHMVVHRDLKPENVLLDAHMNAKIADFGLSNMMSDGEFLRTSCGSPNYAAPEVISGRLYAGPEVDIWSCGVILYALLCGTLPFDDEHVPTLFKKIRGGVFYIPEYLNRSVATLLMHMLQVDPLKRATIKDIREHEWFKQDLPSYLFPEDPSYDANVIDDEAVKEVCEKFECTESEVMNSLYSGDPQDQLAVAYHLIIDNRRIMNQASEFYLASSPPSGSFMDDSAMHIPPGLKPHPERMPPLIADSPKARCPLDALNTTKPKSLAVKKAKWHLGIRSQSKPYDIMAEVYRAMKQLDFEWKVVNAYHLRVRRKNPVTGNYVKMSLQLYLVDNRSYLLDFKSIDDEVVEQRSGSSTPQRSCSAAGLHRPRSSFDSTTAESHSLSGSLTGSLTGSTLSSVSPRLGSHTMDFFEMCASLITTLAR

SMILES	inhibition [1]	inhibition [2]	inhibition [3]	inhibition [4]	inhibition [5]	inhibition [6]	inhibition [7]	inhibition [8]	inhibition [9]	inhibition [10]	inhibition [11]	inhibition [12]	inhibition [13]	inhibition [14]	inhibition [15]	inhibition [16]	inhibition [17]	inhibition [18]	inhibition [19]	inhibition [20]
CCCN1CCC(c2ccc(Nc3nc(Nc4cc(F)ccc4C(N)=O)c4cc[nH]c4n3)c(OC)c2)CC1	63.4%	3.17%	13.8%	4.48%	5.14%	3.22%	4.03%	5.5%	26.9%	3.42%	13.2%	31.8%	62.8%	0.82%	2.49%	2.24%	6.88%	22.9%	71.5%	8.79%
CCn1c(-c2nonc2N)nc2c(C#CC(C)(C)O)nc(OC[C@H](N)c3ccccc3)cc21	7.07%	1.86%	3.49%	5.31%	13.4%	31.1%	57.7%	17.7%	65.7%	4.97%	15%	7%	47.3%	0.45%	1.15%	-0.02%	5.58%	0.96%	4.5%	2.34%
Nc1nc(-c2cccc(Cl)c2)c(-c2ccc3ncccc3n2)s1	2.73%	4.41%	5.86%	2.07%	3.59%	4.35%	6.98%	3.09%	5.53%	3.05%	3.28%	-2.86%	5.81%	0.2%	1.68%	1.95%	4.51%	-0.44%	0.6%	3.5%
CNC(=O)c1cncc(/C=C/c2ccccc2Cl)c1	0.65%	0.52%	3.45%	3.22%	1.73%	2.89%	3.36%	1.03%	2.25%	-2.07%	-0.38%	4.61%	4.26%	0.56%	8.62%	0.31%	8.91%	0.88%	-1.08%	1.53%
c1ccc(COc2ccc(Nc3ncnc4ccc(-c5ccco5)cc34)cc2)cc1	-0.53%	1.43%	0.51%	-1.79%	2.2%	-0.56%	0.58%	0.67%	2.29%	-2.52%	3.28%	-0.16%	-1.67%	-0.97%	1.48%	0.91%	1.54%	0.28%	11.7%	2.01%
COc1cc(Nc2nccc(Nc3ccc4c(C)n[nH]c4c3)n2)cc(OC)c1OC	2.74%	3.49%	5.3%	-0.28%	-0.14%	2.13%	1.07%	1.6%	1.71%	2.15%	5.95%	10.4%	35.5%	3.57%	3.29%	2.02%	1.97%	3.39%	6.21%	4.54%
CS(=O)(=O)CCNCc1ccc(-c2ccc3ncnc(Nc4ccc(OCc5ccccc5)c(C(F)(F)F)c4)c3c2)o1	0.75%	3.38%	3.03%	1.55%	1.26%	2.51%	4.06%	3.06%	2.92%	-6.64%	3.87%	-0.55%	-0.02%	0.14%	4.02%	3.18%	4.31%	0.11%	4.44%	2.86%
[O-][S+]1CCN(Cc2ccc(-c3ccc4ncnc(Nc5ccc(OCc6cccc(F)c6)c(Cl)c5)c4c3)o2)CC1	1.89%	3.42%	4%	-0.64%	2.65%	4.53%	3.72%	3.59%	5.6%	5.66%	5.75%	0.9%	3.1%	1.17%	3.09%	3.06%	4.57%	0.83%	1.18%	3.06%
CC1=C(C(=O)Nc2cc(Cl)c3[nH]ncc3c2)C(c2ccc(C(F)(F)F)cc2)CC(=O)N1 (stereo not given)	36.4%	4.9%	17.9%	4.31%	12.5%	8.68%	34.4%	18.4%	62.2%	5.35%	16.3%	1.17%	5.4%	0.02%	3.03%	1.64%	8.61%	-0.28%	1.73%	1.03%
Nc1nc(-c2ccc(F)cc2)c(-c2ccc3ncccc3n2)s1	3.36%	2.87%	4.24%	4.24%	4.34%	4.05%	3.66%	3.33%	5.29%	1.85%	3.37%	3.85%	7.09%	1.97%	3.32%	2.41%	5.28%	0.67%	0.5%	4.42%
CCn1c(-c2nonc2N)nc2ccccc21	10.4%	4.57%	5.48%	-0.51%	9.28%	2.3%	23.6%	3.06%	1.63%	0.31%	4.49%	1.56%	10.1%	2.54%	8.27%	1.85%	9.49%	1.89%	2.35%	4.29%
NC(=O)c1sc(-n2cnc3ccc(C(F)(F)F)cc32)cc1OCc1ccccc1Br	2.19%	3.07%	4.04%	-0.91%	3.21%	3.83%	4.65%	2.58%	4.41%	3.14%	3.78%	-0.18%	3.82%	0.06%	1.03%	2.41%	4.25%	-0.93%	0.69%	1.87%
COC(=O)c1sc(-n2cnc3cc(OC)c(OC)cc32)cc1OCc1ccccc1C(F)(F)F	1.66%	2.5%	4.04%	1.44%	1.94%	2.58%	1.46%	3.84%	8.18%	-0.41%	5.51%	18.4%	47.1%	0.92%	2.12%	2.43%	4.63%	0.66%	2.52%	5.18%
